# Test results as given in the supplement of paper PMC12282887.
# ± gives the standard deviation of the averaged measurements.
# Key:
# Assay in all cases: promoter activity interaction Z-score (Lux/OD deviation from empty-vector control); higher = stronger promoter induction by the compound
# [1] = tested on: E. coli BW25113 acrABp lux reporter
# In short: (§1)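 Reporter strains of E. coli BW25113 grew at 37°C in 40 µl LB Lennox in 384-well plates. Readings of OD600 and luminescence were taken every 30 min over 12 h, integrated over 0–8 h (wild type) or 1–9 h (deletion strains), and wells below 10% of the median growth value were excluded. Scores are Z-transformed residuals of growth-normalised luminescence from a fit against a control.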
# [2] = tested on: E. coli BW25113 ompFp lux reporter
# In short: as §1
# [3] = tested on: E. coli BW25113 robp lux reporter
# In short: as §1
# [4] = tested on: E. coli BW25113 soxSp lux reporter
# In short: as §1
# [5] = tested on: E. coli BW25113 tolCp lux reporter
# In short: as §1
# [6] = 2.6 µg/ml, genetic background: wild type
# [7] = 2.6 µg/ml, genetic background: ΔmarA
# [8] = 2.6 µg/ml, genetic background: Δrob
# [9] = 2.6 µg/ml, genetic background: ΔsoxS
# [10] = 5.3 µg/ml, genetic background: wild type
# [11] = 5.3 µg/ml, genetic background: ΔmarA
# [12] = 5.3 µg/ml, genetic background: Δrob
# [13] = 5.3 µg/ml, genetic background: ΔsoxS
# [14] = 10.6 µg/ml, genetic background: wild type
# [15] = 10.6 µg/ml, genetic background: ΔmarA
# [16] = 10.6 µg/ml, genetic background: Δrob
# [17] = 10.6 µg/ml, genetic background: ΔsoxS
# [18] = 21.1 µg/ml, genetic background: wild type
# [19] = 21.1 µg/ml, genetic background: ΔmarA
# [20] = 21.1 µg/ml, genetic background: Δrob
# [21] = 21.1 µg/ml, genetic background: ΔsoxS
smiles,measurement,setting,value
CC(=O)N[C@H]1[C@@H](O[C@@H]2O[C@H](CC(O)[C@H]3O[C@@H](n4ccc(=O)[nH]c4=O)[C@H](O)[C@@H]3O)[C@H](O)[C@H](O)[C@H]2NC(=O)/C=C/CC(C)C)O[C@H](CO)[C@@H](N)[C@@H]1O (stereo not given in full) [Tunicamycin],promoter activity interaction Z-score,[1]; [6],0.13 ± 0.29
same,promoter activity interaction Z-score,[1]; [7],-0.0876 ± 0.12
same,promoter activity interaction Z-score,[1]; [8],-0.143 ± 0.18
same,promoter activity interaction Z-score,[1]; [9],-0.217 ± 0.36
same,promoter activity interaction Z-score,[1]; [10],-0.0561 ± 0.2
same,promoter activity interaction Z-score,[1]; [11],-0.914 ± 0.2
same,promoter activity interaction Z-score,[1]; [12],-0.22 ± 0.25
same,promoter activity interaction Z-score,[1]; [13],-0.179 ± 0.21
same,promoter activity interaction Z-score,[1]; [14],0.0358 ± 0.052
same,promoter activity interaction Z-score,[1]; [15],0.615 ± 0.22
same,promoter activity interaction Z-score,[1]; [16],-0.243 ± 0.0041
same,promoter activity interaction Z-score,[1]; [17],-0.426 ± 0.35
same,promoter activity interaction Z-score,[1]; [18],-0.24 ± 0.063
same,promoter activity interaction Z-score,[1]; [19],-0.0177 ± 0.64
same,promoter activity interaction Z-score,[1]; [20],-0.332 ± 0.11
same,promoter activity interaction Z-score,[1]; [21],-0.769 ± 0.066
same,promoter activity interaction Z-score,[2]; [6],-0.448 ± 0.043
same,promoter activity interaction Z-score,[2]; [7],-0.515 ± 0.43
same,promoter activity interaction Z-score,[2]; [8],-0.684 ± 0.075
same,promoter activity interaction Z-score,[2]; [9],-0.00783 ± 0.5
same,promoter activity interaction Z-score,[2]; [10],-0.405 ± 0.21
same,promoter activity interaction Z-score,[2]; [11],-0.484 ± 1.3
same,promoter activity interaction Z-score,[2]; [12],-0.656 ± 0.73
same,promoter activity interaction Z-score,[2]; [13],0.307 ± 0.49
same,promoter activity interaction Z-score,[2]; [14],-0.305 ± 0.016
same,promoter activity interaction Z-score,[2]; [15],-0.602 ± 0.0081
same,promoter activity interaction Z-score,[2]; [16],-0.783 ± 0.28
same,promoter activity interaction Z-score,[2]; [17],-0.819 ± 0.56
same,promoter activity interaction Z-score,[2]; [18],-0.675 ± 0.34
same,promoter activity interaction Z-score,[2]; [19],-0.947 ± 0.57
same,promoter activity interaction Z-score,[2]; [20],-0.245 ± 0.018
same,promoter activity interaction Z-score,[2]; [21],-1.09 ± 0.71
same,promoter activity interaction Z-score,[3]; [6],-0.274 ± 0.39
same,promoter activity interaction Z-score,[3]; [7],-0.38 ± 0.41
same,promoter activity interaction Z-score,[3]; [8],-0.03 ± 0.92
same,promoter activity interaction Z-score,[3]; [9],-0.268 ± 0.31
same,promoter activity interaction Z-score,[3]; [10],0.0974 ± 0.18
same,promoter activity interaction Z-score,[3]; [11],-1.07 ± 0.12
same,promoter activity interaction Z-score,[3]; [12],0.0652 ± 0.47
same,promoter activity interaction Z-score,[3]; [13],0.323 ± 0.16
same,promoter activity interaction Z-score,[3]; [14],-0.167 ± 0.13
same,promoter activity interaction Z-score,[3]; [15],-0.402 ± 0.074
same,promoter activity interaction Z-score,[3]; [16],-0.108 ± 0.64
same,promoter activity interaction Z-score,[3]; [17],-0.846 ± 0.13
same,promoter activity interaction Z-score,[3]; [18],-0.06 ± 0.16
same,promoter activity interaction Z-score,[3]; [19],0.217 ± 0.25
same,promoter activity interaction Z-score,[3]; [20],-0.865 ± 0.29
same,promoter activity interaction Z-score,[3]; [21],-1.32 ± 0.15
same,promoter activity interaction Z-score,[4]; [6],-0.153 ± 0.24
same,promoter activity interaction Z-score,[4]; [7],-0.163 ± 0.076
same,promoter activity interaction Z-score,[4]; [8],-0.181 ± 0.11
same,promoter activity interaction Z-score,[4]; [9],-0.281 ± 0.17
same,promoter activity interaction Z-score,[4]; [10],-0.207 ± 0.12
same,promoter activity interaction Z-score,[4]; [11],-0.432 ± 0.03
same,promoter activity interaction Z-score,[4]; [12],-0.396 ± 0.41
same,promoter activity interaction Z-score,[4]; [13],-0.473 ± 0.0061
same,promoter activity interaction Z-score,[4]; [14],-0.362 ± 0.15
same,promoter activity interaction Z-score,[4]; [15],-0.417 ± 0.065
same,promoter activity interaction Z-score,[4]; [16],-0.286 ± 0.13
same,promoter activity interaction Z-score,[4]; [17],-0.66 ± 0.33
same,promoter activity interaction Z-score,[4]; [18],-0.651 ± 0.052
same,promoter activity interaction Z-score,[4]; [19],-0.805 ± 0.022
same,promoter activity interaction Z-score,[4]; [20],-0.856 ± 0.24
same,promoter activity interaction Z-score,[4]; [21],-1.4 ± 0.29
same,promoter activity interaction Z-score,[5]; [6],0.117 ± 0.23
same,promoter activity interaction Z-score,[5]; [7],0.186 ± 0.86
same,promoter activity interaction Z-score,[5]; [8],0.627 ± 0.57
same,promoter activity interaction Z-score,[5]; [9],-0.42 ± 1.2
same,promoter activity interaction Z-score,[5]; [10],0.292 ± 0.33
same,promoter activity interaction Z-score,[5]; [11],0.228 ± 1.2
same,promoter activity interaction Z-score,[5]; [12],0.351 ± 0.028
same,promoter activity interaction Z-score,[5]; [13],-0.0491 ± 0.37
same,promoter activity interaction Z-score,[5]; [14],0.145 ± 0.28
same,promoter activity interaction Z-score,[5]; [15],-0.36 ± 0.22
same,promoter activity interaction Z-score,[5]; [16],0.607 ± 0.47
same,promoter activity interaction Z-score,[5]; [17],-0.445 ± 0.3
same,promoter activity interaction Z-score,[5]; [18],0.0528 ± 0.23
same,promoter activity interaction Z-score,[5]; [19],-0.275 ± 0.55
same,promoter activity interaction Z-score,[5]; [20],-1.04 ± 0.42
same,promoter activity interaction Z-score,[5]; [21],-0.899 ± 0.71
